From PubChem BioAssay (NCI)
This is part of a sample that, as a whole, favours compounds with a hit. Of some 83,000 tested, about 20% had one in any assay.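 Negative percent growth values reflect cell death: -40 means 40% of the cells present at the start died, and -100 means all died.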 The source made the active and inactive calls. How the source made its calls: active means growth percent below 10; inactive means the rest.

Experiments:
Assay in all cases: NCI-60 one-dose screen, 48 h (100 = growth as untreated, 0 = no growth, -100 = all killed)
Conditions in all cases: 10 µM unless noted
HT29 colon = tested on: HT29 colon
SNB-75 CNS = tested on: SNB-75 CNS
SNB-19 CNS = tested on: SNB-19 CNS
U251 CNS = tested on: U251 CNS
PC-3 prostate = tested on: PC-3 prostate
UACC-62 melanoma = tested on: UACC-62 melanoma
LOX IMVI melanoma = tested on: LOX IMVI melanoma
SK-MEL-28 melanoma = tested on: SK-MEL-28 melanoma
SK-MEL-2 melanoma = tested on: SK-MEL-2 melanoma
EKVX NSCLC = tested on: EKVX NSCLC
SN12C renal = tested on: SN12C renal
UO-31 renal = tested on: UO-31 renal
ACHN renal = tested on: ACHN renal
CAKI-1 renal = tested on: CAKI-1 renal
A498 renal = tested on: A498 renal
CCRF-CEM leukemia = tested on: CCRF-CEM leukemia
MOLT-4 leukemia = tested on: MOLT-4 leukemia
SR leukemia = tested on: SR leukemia
SK-MEL-5 melanoma = tested on: SK-MEL-5 melanoma
TK-10 renal = tested on: TK-10 renal

Measured: growth

[Cl][Ru].c1ccc(-c2cccc(-c3ccccn3)n2)nc1.c1ccc(-c2ccnc3c2ccc2c(-c4ccccc4)ccnc23)cc1
active: SNB-75 CNS 1.93% | SK-MEL-2 melanoma -36.9%
inactive: HT29 colon 21% | SNB-19 CNS 23.5% | U251 CNS 31.7% | PC-3 prostate 23.6% | UACC-62 melanoma 14.2% | LOX IMVI melanoma 37.4% | SK-MEL-28 melanoma 31.3% | EKVX NSCLC 62.7% | SN12C renal 20.1% | UO-31 renal 79.6% | ACHN renal 96.7% | CAKI-1 renal 80.3% | A498 renal 54.9% | CCRF-CEM leukemia 38% | MOLT-4 leukemia 41.4% | SR leukemia 11%

O=C(CCN1C(=O)/C(=C/c2ccccc2F)SC1=S)N1CCOCC1
active: LOX IMVI melanoma -34.1%
inactive: HT29 colon 87.1% | SNB-75 CNS 94% | SNB-19 CNS 99% | U251 CNS 94.4% | PC-3 prostate 108% | UACC-62 melanoma 82.7% | SK-MEL-28 melanoma 85.1% | SK-MEL-2 melanoma 113% | EKVX NSCLC 86.8% | SN12C renal 73.9% | UO-31 renal 67.6% | ACHN renal 62.2% | CAKI-1 renal 84.7% | A498 renal 111% | CCRF-CEM leukemia 53.3% | MOLT-4 leukemia 89.9% | SR leukemia 46.7%

COc1cc2cc(Oc3ccc(NC(=O)c4cccc(C(F)(F)F)c4)cc3)c(C)nc2cc1OCCN1CCCCC1
active: HT29 colon -50.7% | U251 CNS -63.8% | UACC-62 melanoma -65.8% | SK-MEL-28 melanoma -88.5% | CCRF-CEM leukemia 6.44% | MOLT-4 leukemia 1.53% | SR leukemia -40.6%
inactive: SNB-75 CNS 90.8% | SNB-19 CNS 90.2% | PC-3 prostate 33.1% | SK-MEL-5 melanoma 38.7% | SK-MEL-2 melanoma 74% | SN12C renal 76.2% | UO-31 renal 69.3% | ACHN renal 80.5% | CAKI-1 renal 57.4% | A498 renal 78.6%

COc1cccc(NC2=CC(=O)C(C)=C(C)C2=O)c1
inactive: HT29 colon 98.3% | SNB-75 CNS 99.8% | SNB-19 CNS 97.7% | U251 CNS 95.1% | PC-3 prostate 36.3% | UACC-62 melanoma 91.8% | SK-MEL-28 melanoma 96.5% | SK-MEL-2 melanoma 83.6% | EKVX NSCLC 36.7% | SN12C renal 80.5% | UO-31 renal 86% | TK-10 renal 135% | ACHN renal 70.9% | CAKI-1 renal 93% | A498 renal 67.2% | CCRF-CEM leukemia 15.8% | MOLT-4 leukemia 17.9% | SR leukemia 23.2%

Cn1c(SCC(=O)c2cccs2)nc2ccccc2c1=O
inactive: HT29 colon 106% | SNB-75 CNS 88.7% | SNB-19 CNS 102% | U251 CNS 97.5% | PC-3 prostate 90.3% | UACC-62 melanoma 92.6% | SK-MEL-28 melanoma 105% | SK-MEL-2 melanoma 98% | EKVX NSCLC 73.1% | SN12C renal 91.8% | UO-31 renal 84.5% | TK-10 renal 177% | ACHN renal 91.7% | CAKI-1 renal 82.1% | A498 renal 63.9% | CCRF-CEM leukemia 80.3% | MOLT-4 leukemia 87% | SR leukemia 90.4%

CC(=NNc1ncnc2ccccc12)c1ccc(S(C)(=O)=O)cc1
inactive: HT29 colon 112% | SNB-75 CNS 103% | SNB-19 CNS 97.6% | U251 CNS 117% | PC-3 prostate 87.9% | SK-MEL-5 melanoma 101% | UACC-62 melanoma 96.1% | SK-MEL-28 melanoma 113% | EKVX NSCLC 91.1% | SN12C renal 97.2% | UO-31 renal 73.1% | TK-10 renal 152% | ACHN renal 103% | CAKI-1 renal 89.4% | CCRF-CEM leukemia 99.9% | MOLT-4 leukemia 100% | SR leukemia 100%

Clc1ccc2c(OCCCN3CCOCC3)c3oc4ccccc4c3nc2c1
inactive: HT29 colon 25.2% | SNB-75 CNS 43.5% | SNB-19 CNS 41.9% | U251 CNS 36.2% | PC-3 prostate 50.7% | UACC-62 melanoma 33.6% | LOX IMVI melanoma 12.9% | SK-MEL-28 melanoma 42.1% | SK-MEL-2 melanoma 78.2% | EKVX NSCLC 34.6% | SN12C renal 30.4% | UO-31 renal 22.2% | ACHN renal 15.3% | CAKI-1 renal 19.7% | A498 renal 13.6% | MOLT-4 leukemia 11.7% | SR leukemia 11.9%

COc1ccc(-c2nc3ccc(-c4nnc(SCC(=O)Nc5ccc(C(=O)/C=C/c6ccc(Cl)cc6)cc5)o4)cc3[nH]2)cc1OC
inactive: HT29 colon 108% | SNB-75 CNS 106% | SNB-19 CNS 109% | U251 CNS 100% | PC-3 prostate 97.7% | UACC-62 melanoma 98% | SK-MEL-28 melanoma 105% | EKVX NSCLC 91.9% | SN12C renal 94.9% | UO-31 renal 87% | TK-10 renal 134% | CAKI-1 renal 100% | A498 renal 100% | CCRF-CEM leukemia 100% | MOLT-4 leukemia 75.8% | SR leukemia 73%
active: LOX IMVI melanoma 3.17%

Clc1ccc2oc3c(NCCCn4ccnc4)c4ccccc4nc3c2c1
active: HT29 colon -35.2% | ACHN renal 9.12% | MOLT-4 leukemia 7.69% | SR leukemia -5.22%
inactive: SNB-75 CNS 42.1% | SNB-19 CNS 51% | U251 CNS 11.6% | PC-3 prostate 55.4% | SK-MEL-5 melanoma 78% | UACC-62 melanoma 45.2% | SK-MEL-28 melanoma 59% | EKVX NSCLC 73.8% | SN12C renal 38.4% | UO-31 renal 30% | CAKI-1 renal 30.6% | A498 renal 14.3% | CCRF-CEM leukemia 19.4%

Cn1cc(-c2cc(N)n3nc(-c4cn(C)c5ccc(F)cc45)cc3n2)c2cc(F)ccc21
active: HT29 colon -72.8% | U251 CNS -62.4% | LOX IMVI melanoma -61.9% | ACHN renal -38.6% | CCRF-CEM leukemia 3.2% | MOLT-4 leukemia 3.58% | SR leukemia -16.2%
inactive: SNB-75 CNS 109% | SNB-19 CNS 50.1% | PC-3 prostate 63.4% | UACC-62 melanoma 62.5% | SK-MEL-28 melanoma 92.4% | EKVX NSCLC 93.5% | SN12C renal 11.8% | UO-31 renal 21.2% | TK-10 renal 48.7% | CAKI-1 renal 56.5% | A498 renal 72.6%

COc1ccc(/C=C/C(=O)c2ccc(NC(=O)CSc3nnc(-c4ccc5nc(-c6ccc(Cl)cc6)[nH]c5c4)o3)cc2)cc1
active: LOX IMVI melanoma 6.79%
inactive: HT29 colon 106% | SNB-75 CNS 98.5% | SNB-19 CNS 106% | U251 CNS 96% | PC-3 prostate 82.5% | UACC-62 melanoma 83.8% | SK-MEL-28 melanoma 113% | EKVX NSCLC 103% | SN12C renal 93.4% | UO-31 renal 87.5% | TK-10 renal 136% | ACHN renal 102% | CAKI-1 renal 97.4% | A498 renal 111% | CCRF-CEM leukemia 59.9% | MOLT-4 leukemia 64.4% | SR leukemia 80.5%

CN(C)CCCOc1c2ccccc2nc2c1oc1ccc(Cl)cc12
inactive: SNB-19 CNS 16.1% | U251 CNS 16.7% | EKVX NSCLC 12.4% | SN12C renal 12.4% | CCRF-CEM leukemia 16.8%
active: HT29 colon -43.4% | SNB-75 CNS 5.58% | PC-3 prostate 5.23% | SK-MEL-5 melanoma -16% | UACC-62 melanoma -49.7% | SK-MEL-28 melanoma 9.1% | UO-31 renal 4.84% | ACHN renal 1.64% | CAKI-1 renal -6.35% | A498 renal -6.15% | MOLT-4 leukemia -1.53% | SR leukemia -26.7%

N#Cc1c(-c2ccc(Cl)cc2)nc(SCc2ccc([N+](=O)[O-])cc2)nc1N1CCNCC1
inactive: SNB-75 CNS 28.1% | SNB-19 CNS 51.8% | UACC-62 melanoma 12.5% | UO-31 renal 22.4% | TK-10 renal 77.4% | CAKI-1 renal 13.6% | A498 renal 44.7%
active: HT29 colon -71.9% | U251 CNS -95.9% | PC-3 prostate -1.75% | LOX IMVI melanoma -61.7% | SK-MEL-28 melanoma 8.08% | SK-MEL-2 melanoma -2.3% | SN12C renal 1.59% | ACHN renal -67.4% | CCRF-CEM leukemia -14% | MOLT-4 leukemia -27% | SR leukemia -43.3%

CCCCCCNC(=O)Oc1ccc(/C(=C(/C)c2ccccc2)c2ccc(OCCN3CCCCCC3)cc2)cc1
active: HT29 colon -13.3% | LOX IMVI melanoma -14.5% | MOLT-4 leukemia 4.41% | SR leukemia -37.4%
inactive: SNB-75 CNS 56% | SNB-19 CNS 66.7% | U251 CNS 22.1% | PC-3 prostate 38.7% | UACC-62 melanoma 44.2% | SK-MEL-28 melanoma 44.4% | EKVX NSCLC 64.2% | SN12C renal 42.8% | UO-31 renal 28.9% | TK-10 renal 104% | ACHN renal 69.3% | CAKI-1 renal 35.9% | A498 renal 78.7% | CCRF-CEM leukemia 16.3%

Nc1c(C(=O)c2ccc(Br)cc2)oc2nc(-c3cnccn3)cc(-c3cccs3)c12
inactive: HT29 colon 111% | SNB-75 CNS 98.3% | SNB-19 CNS 97.1% | U251 CNS 92.1% | PC-3 prostate 96.3% | SK-MEL-5 melanoma 98% | UACC-62 melanoma 93.7% | SK-MEL-28 melanoma 107% | EKVX NSCLC 102% | SN12C renal 97.9% | UO-31 renal 87.1% | TK-10 renal 172% | ACHN renal 103% | CAKI-1 renal 95.2% | CCRF-CEM leukemia 100% | MOLT-4 leukemia 95% | SR leukemia 91.7%

Cc1cc2nc3c4cc(Cl)ccc4n(CC(=O)NCCN(C)C)c3nc2cc1C
active: HT29 colon -75.5% | U251 CNS -38% | SK-MEL-28 melanoma -88.6% | UO-31 renal -83.6% | ACHN renal -47.4% | CCRF-CEM leukemia -14.5% | MOLT-4 leukemia -19.4% | SR leukemia -38%
inactive: SNB-75 CNS 64.1% | SNB-19 CNS 81.5% | PC-3 prostate 60.8% | SK-MEL-5 melanoma 89.8% | UACC-62 melanoma 79.4% | EKVX NSCLC 73.8% | SN12C renal 79.8% | TK-10 renal 161% | CAKI-1 renal 53.9%

O=C(CSc1nc2sc3c(c2c(=O)n1-c1ccc(Cl)cc1)CCCC3)NNC(=O)Nc1ccc(Cl)c(C(F)(F)F)c1
inactive: SNB-75 CNS 42.1% | SNB-19 CNS 50.4% | UACC-62 melanoma 37.1% | SK-MEL-28 melanoma 53.7% | EKVX NSCLC 41% | SN12C renal 32.3% | UO-31 renal 30.4% | TK-10 renal 38.3% | ACHN renal 13.3% | CAKI-1 renal 34.6% | CCRF-CEM leukemia 13.5%
active: HT29 colon 6.06% | U251 CNS 4.22% | PC-3 prostate -2.4% | SK-MEL-2 melanoma -9.26% | A498 renal -15.5% | MOLT-4 leukemia 6.67% | SR leukemia 8.77%
